Shown are actives, neighbours in structure and some others; about 1.6% of the full set was active somewhere.
KCNQ2 enhance = potentiators of rat KCNQ2 potassium channel; B-score at 10 µM; 310,000 compounds, 0.54% hits; AID 2239, 2010; CHO-K1 KCNQ2, FluxOR thallium flux fluorescence; stronger effect = higher value; Potassium voltage-gated channel subfamily KQT member 2 (Rattus norvegicus), O88943;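 active = fluorescence ratio B-score at least 3 SD of library B-scores, with initial fluorescence B-score within 3 of them, cut at about 5.3 in these data; same plate scores as AID 2156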;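 note: B-score of peak minus minimum over baseline fluorescence ratio after K+ and Tl+ stimulus; positive B-score means potentiation of KCNQ2 with more thallium influx and brighter signal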
KCNQ2 inh = rat KCNQ2 potassium channel inhibitors, primary screen, cell-based, CHO-K1, FluxOR thallium flux, B-score | Potassium voltage-gated channel subfamily KQT member 2 (Rattus norvegicus), O88943 | 20 min; stronger effect = lower value | B-score at 10 µM | 310,000 compounds, 1.1% hits | AID 2156, 2009;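 active = fluorescence ratio B-score at most minus 3 library SDs, with starting brightness B-score within 2 library SDs, cut at about -5.5 in these data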
Kir21 confirm = mouse Kir2.1 channel blockers, retest, confirmation, cell-based, FluxOR thallium flux, duplicate. 2,300 compounds, 41% hits. AID 2032, 2009. Kir2.1-expressing cells, FluxOR thallium flux fluorescence; stronger effect = lower value. shares compounds with KCNQ2 enhance. Tl flux remaining, % of negative control (stronger effect = lower value), % at 10 µM;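 active = Primary-screen hit whose thallium flux fell at least 3 control SD below untreated wells in both duplicates, with normal baseline fluorescence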;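 note: 0% = blank wells without stimulus and 100% = stimulated no-compound controls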
Target sequence (P35561 whole entry, looked up): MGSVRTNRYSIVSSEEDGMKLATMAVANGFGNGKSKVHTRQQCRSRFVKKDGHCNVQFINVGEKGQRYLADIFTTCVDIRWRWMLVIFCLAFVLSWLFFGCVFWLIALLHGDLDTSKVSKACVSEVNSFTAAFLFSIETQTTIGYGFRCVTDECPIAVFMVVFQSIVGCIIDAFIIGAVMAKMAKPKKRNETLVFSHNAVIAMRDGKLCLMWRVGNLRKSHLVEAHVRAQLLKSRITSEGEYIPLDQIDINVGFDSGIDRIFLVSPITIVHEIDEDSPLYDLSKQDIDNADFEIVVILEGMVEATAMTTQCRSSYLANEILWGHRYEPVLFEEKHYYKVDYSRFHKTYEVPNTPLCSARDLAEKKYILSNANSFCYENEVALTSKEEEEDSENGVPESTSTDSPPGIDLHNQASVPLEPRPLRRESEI
HEK293 ctr = parental HEK293 activity in Kir2.1 inhibitor counter-screen; shares compounds with KCNQ2 enhance; parental HEK293 cells, FluxOR thallium flux fluorescence; 0% = unstimulated blank wells; FluxOR signal as % of negative control (100 = no effect), % at 10 µM; 2,300 compounds, 19% hits; AID 2105;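 active = dye signal at least 3 control SD above or below untreated wells in both duplicates, raw fluorescence within 3, either direction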;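 note: percent is based on the flux ratio of peak minus minimum fluorescence over baseline F0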
CHO-K1 ctr = nonspecific thallium flux increase in parental CHO-K1, confirmation, counter-screen for KCNQ2 potentiator project, cell-based, FluxOR thallium flux, duplicate; shares compounds with KCNQ2 enhance; parental CHO-K1 cells, FluxOR thallium flux fluorescence; zero = vehicle mean+3SD, 100% = vehicle-minus-blank window; activity increase over 3SD of controls, % at 10 µM; 1,200 compounds, 43% hits; AID 2282, 2010;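 active = signal rise of at least 3 SD above the untreated control mean, in both duplicate wells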;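 note: counter screen of KCNQ2 potentiator hits so any rise reflects channel-independent effects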
KCNQ1 pot spec = human KCNQ1 channel potentiation off-target, confirmation, selectivity assay for KCNQ2 potentiator project, cell-based, CHO, FluxOR thallium flux; shares compounds with KCNQ2 enhance; CHO KCNQ1 stable, FluxOR thallium flux fluorescence; beyond 3SD, as % of vehicle-control signal; activation over 3SD threshold, % at 10 µM; 1,200 compounds, 28% hits; AID 2283, 2010;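 active = fluorescence ratio rise of at least 3 SD of vehicle wells above their mean, in both replicate wells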;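 note: 0% = vehicle mean plus 3 SD and 100% = vehicle minus unstimulated blank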
KCNQ2 pot confirm = rat KCNQ2 channel potentiators, confirmation, cell-based, CHO, FluxOR thallium flux, duplicate; shares compounds with KCNQ2 enhance; CHO-KCNQ2 cells, FluxOR thallium flux fluorescence; potentiation, less the hit threshold, % at 10 µM; 1,200 compounds, 68% hits;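 active = fluorescence ratio rising 3 SD or more over the vehicle control mean in both replicates, plus primary screen hit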;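 note: peak minus minimum thallium fluorescence divided by baseline after K/Tl stimulus; 0% = vehicle mean plus 3 SD and 100% = vehicle minus unstimulated blank difference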
Kir21 spec = mouse Kir2.1 channel activation off-target, confirmation, selectivity assay for KCNQ2 potentiator project, cell-based, HEK293, FluxOR thallium flux; shares compounds with KCNQ2 enhance; HEK293 Kir2.1, FluxOR thallium flux fluorescence; activity over 3SD threshold, % at 10 µM; 1,200 compounds, 2% hits;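 active = fluorescence ratio rise of at least 3 SD above the vehicle-control mean, seen in both replicates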;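 note: 0% = vehicle mean plus 3 SD and 100% = vehicle minus no-stimulus blank window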
KCNQ2 W236L pot = potentiators of retigabine-insensitive KCNQ2 W236L, mechanism study for KCNQ2 potentiator project, cell-based, rat KCNQ2 W236L, CHO, automated patch clamp | 940 compounds, 10% hits | automated patch clamp current | current increase over 3SD of negative controls (%), stronger effect = higher value, % at 25 µM | shares compounds with KCNQ2 enhance;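 active = current increase at least 3 SD of the untreated controls above them in both duplicate recordings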
Numbers without * were called inactive; i = inactive; . = no result shown.

SMILES	KCNQ2 enhance	KCNQ2 inh	Kir21 confirm	HEK293 ctr	others
Nc1ccccc1S(=O)(=O)NCCCCc1ccccc1	0.3	i	.	.
CN(C)c1nc2ncn(Cc3ccccc3)c2c(=O)[nH]1	1.87	i	.	.
COc1ccc(CCN(C)C(=O)c2ccc(COc3ccccc3)o2)cc1OC	.	i	56.0%*	i
CC/C(=N/NC(=O)c1ccc2c(c1)OCO2)c1ccccc1O	7.86*	i	i	i	CHO-K1 ctr=-11.6;KCNQ1 pot spec=-20.0;KCNQ2 pot confirm=16.4*;Kir21 spec=-31.1;KCNQ2 W236L pot=i
COc1cccc(Nc2nc(C)cc(C)c2C(N)=O)c1	1.02	i	.	.
CC1CCC(NC(=O)COC(=O)c2n[nH]c(=O)c3ccccc23)CC1 (centres undefined)	1.26	i	.	.
O=C(COC(=O)c1ccco1)NC1CCCC1	0.41	i	.	.
C=CSc1sc(Cl)c(N2CCOCC2)c1[N+](=O)[O-]	.	i	.	.
CCN1CCN(C(=O)C2CCC(=O)N(CCCN3CCCC3=O)C2)CC1 (centres undefined)	.	i	.	.
O=Nc1c(O)n(Cc2c(Cl)cccc2Cl)c2ccccc12	0.3	i	.	.
Cc1ccc(CN(C(=O)COc2ccc(C)c(C)c2)C2CCS(=O)(=O)C2)o1 (centres undefined)	0.15	i	.	.
O=C(CCNC(=O)c1ccccc1Cl)NCC(c1ccc(F)cc1)N1CCOCC1 (centres undefined)	.	i	.	.
COc1ccc(/C=C/C(=O)c2ccc(O)cc2)cc1COc1ccc(F)cc1	.	i	.	.
Nc1nc(C2CC2)c(Sc2sc(N)nc2C2CC2)s1	.	i	74.0%*	i
CC(C)(C)NC(=O)NC(=O)COC(=O)CCC1CCCC1	0.01	i	.	.
Cc1cccc(N2CCN(C(=O)c3cn(C)c(=O)c4c3c3ccccc3n4C)CC2)c1C	.	i	.	.
Cc1cc(N2CCCC2)ccc1NC(=O)COc1cccc(C(F)(F)F)c1	6.4*	i	i	i	CHO-K1 ctr=-10.8;KCNQ1 pot spec=-12.4;KCNQ2 pot confirm=6.0*;Kir21 spec=-39.9;KCNQ2 W236L pot=i
N=c1c2c(-c3ccccc3)c(-c3ccccc3)n(Cc3ccco3)c2ncn1Cc1ccccc1	-5.91	-5.91*	65.0%*	i
C/C(=C\C(=O)c1ccc(Br)cc1)Nc1ccc(Cl)cc1	.	i	.	.
COc1ccc(C)cc1Nc1n[n+](-c2ccccc2)c(-c2cc(OC)c(OC)cc2Br)s1	-6.36	-6.36*	53.0%*	i
COC(=O)c1ccccc1C(=O)N1CCC(CCC(=O)NC2CC2)CC1	.	i	.	.
O=C(NCCc1ccccc1)C(=O)NCC1OCCN1S(=O)(=O)c1cc(F)ccc1F (centres undefined)	.	i	.	.
Cc1ccc(S(=O)(=O)c2c(C)cc(C)nc2Oc2cccc(C)c2C)cc1	.	i	.	.
N/C(=N\N=C\c1ccc(Br)o1)c1nonc1N	0.78	i	.	.
Cc1c(N=Cc2cccs2)c(=O)n(-c2ccccc2)n1C	.	i	.	.
SMILES	KCNQ2 enhance	KCNQ2 inh	Kir21 confirm	HEK293 ctr	others
O=S(=O)(c1ccc(Br)cc1)N1CCC2(CC1)OCCO2	.	i	.	.
O=c1cc(CO)[nH]cc1OCc1ccccc1	0.69	i	.	.
Cn1cc([N+](=O)[O-])c(C(=O)N2CCN(Cc3ccc4c(c3)OCO4)CC2)n1	1.29	i	.	.
Cc1cc(NC(=O)Cn2nc([N+](=O)[O-])c(Br)c2C)no1	0.77	i	.	.
CC(/C=C1\SC(=S)N(NS(=O)(=O)c2ccccc2)C1=O)=C\c1ccccc1	12.2*	i	i	259.5%*	CHO-K1 ctr=0.8*;KCNQ1 pot spec=63.0*;KCNQ2 pot confirm=56.4*;Kir21 spec=-27.3;KCNQ2 W236L pot=i
CSc1ncc(C(=O)Nc2ccc(Br)cn2)c(C)n1	.	i	.	.
CC(CCc1ccccc1)NCc1cccc2ccccc12 (centres undefined)	.	i	19.0%*	i
CC1CCCC(n2c(=S)[nH]c3ccccc3c2=O)C1C (centres undefined)	11.4*	i	i	i	CHO-K1 ctr=-14.6;KCNQ1 pot spec=-19.2;KCNQ2 pot confirm=6.8*;Kir21 spec=-27.4;KCNQ2 W236L pot=i
O=C(NCc1cccnc1)C(=O)NCC1OCCCN1S(=O)(=O)c1ccc(F)cc1 (centres undefined)	.	i	.	.
CCc1nnc(NC(=O)CCNC(=O)c2ccco2)s1	.	i	.	.
O=C(CNC(=O)c1cn2ccccc2n1)Nc1ccc(F)c(F)c1	0.36	i	.	.
CC(C)C(=O)Nc1ccc2nn(-c3ccccc3)nc2c1	0.63	i	.	.
Cc1ccc(C(=O)CSC2=C(C#N)C(c3ccco3)C3=C(CC(C)(C)CC3=O)N2)cc1 (centres undefined)	0.27	i	.	.
CCOC(=O)c1ccc(N2CCN(c3ccc(F)cc3)CC2)c(NC(=O)Nc2cccc(OC)c2)c1	.	i	.	.
O=C(Cc1cccs1)N1CCN(c2ccc(F)cc2)CC1	1.23	i	.	.
COc1ccc(N/C=C/C(=C(C#N)C#N)N(C)C)cc1	.	i	.	.
Cc1ccc2nc(Cl)c(CNCc3ccccc3)cc2c1	.	i	20.5%*	i
Cc1ccc(/C=C/C(=O)C2C(=O)c3ccccc3C2=O)cc1	7.26*	i	i	146.0%*	CHO-K1 ctr=-18.4;KCNQ1 pot spec=-18.6;KCNQ2 pot confirm=-2.3;Kir21 spec=-32.2;KCNQ2 W236L pot=i
CCOC(=O)N1CCN(Cc2nnc(-c3cccc(Br)c3)o2)CC1	0.82	i	.	.
COC(=O)c1sccc1NC(=S)NCc1ccc(Cl)cc1	7.23*	i	i	212.5%*	CHO-K1 ctr=2.7*;KCNQ1 pot spec=-19.8;KCNQ2 pot confirm=38.5*;Kir21 spec=-22.4;KCNQ2 W236L pot=i
O=C(O)CCCC(=O)N1CCOCCOCCOCCOCC1	0.03	i	.	.
CCCc1cc(=O)n2[nH]c(NC(=O)c3ccco3)nc2n1	1.51	i	.	.
O=S(=O)(NCc1ccccc1)c1ccc(Br)s1	.	i	.	.
Cc1ccc(NC(=O)CSCC(=O)Nc2ccccc2N2CCCC2)cc1	1.39	i	74.5%*	74.0%*

Source: PubChem (Johns Hopkins Ion Channel Center)
